Where “and” joins values, the source holds several entries; their conditions need not be identical. Equal entries are not always repeated.
Legend:
[1] = biological target: T1, Ephrin type-B receptor 2 (Homo sapiens) (UniProt P29323); settings: at 1 µM
T1 sequence (whole entry): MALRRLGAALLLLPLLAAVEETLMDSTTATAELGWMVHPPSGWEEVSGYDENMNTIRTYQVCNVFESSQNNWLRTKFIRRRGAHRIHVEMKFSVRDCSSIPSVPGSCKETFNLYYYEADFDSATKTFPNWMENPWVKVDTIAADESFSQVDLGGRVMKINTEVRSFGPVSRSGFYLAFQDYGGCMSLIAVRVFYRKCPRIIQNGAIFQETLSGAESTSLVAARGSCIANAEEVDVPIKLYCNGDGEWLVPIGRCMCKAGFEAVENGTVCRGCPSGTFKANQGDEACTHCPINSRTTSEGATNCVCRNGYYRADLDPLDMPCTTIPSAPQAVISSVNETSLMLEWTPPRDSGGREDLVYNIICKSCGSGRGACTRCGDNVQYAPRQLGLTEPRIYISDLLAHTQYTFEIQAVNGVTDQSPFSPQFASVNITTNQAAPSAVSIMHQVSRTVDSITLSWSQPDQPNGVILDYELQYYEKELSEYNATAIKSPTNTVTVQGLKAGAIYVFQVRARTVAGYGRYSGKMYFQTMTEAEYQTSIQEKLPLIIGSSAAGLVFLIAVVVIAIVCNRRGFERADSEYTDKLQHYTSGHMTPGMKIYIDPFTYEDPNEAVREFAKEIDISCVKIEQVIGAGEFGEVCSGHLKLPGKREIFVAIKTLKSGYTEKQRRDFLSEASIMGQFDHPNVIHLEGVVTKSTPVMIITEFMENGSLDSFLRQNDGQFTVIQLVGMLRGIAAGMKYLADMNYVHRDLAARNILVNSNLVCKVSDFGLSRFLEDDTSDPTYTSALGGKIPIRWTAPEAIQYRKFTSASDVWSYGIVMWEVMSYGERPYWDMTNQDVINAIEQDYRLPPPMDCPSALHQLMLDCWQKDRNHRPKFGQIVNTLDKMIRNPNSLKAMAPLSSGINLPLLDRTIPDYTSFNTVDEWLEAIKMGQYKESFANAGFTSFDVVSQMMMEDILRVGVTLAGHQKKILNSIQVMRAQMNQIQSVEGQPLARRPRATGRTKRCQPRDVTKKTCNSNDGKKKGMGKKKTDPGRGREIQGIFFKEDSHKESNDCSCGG

[2] = biological target: T2, Ephrin type-B receptor 3 (Homo sapiens) (UniProt P54753); settings: at 0.1 µM
T2 sequence (whole entry): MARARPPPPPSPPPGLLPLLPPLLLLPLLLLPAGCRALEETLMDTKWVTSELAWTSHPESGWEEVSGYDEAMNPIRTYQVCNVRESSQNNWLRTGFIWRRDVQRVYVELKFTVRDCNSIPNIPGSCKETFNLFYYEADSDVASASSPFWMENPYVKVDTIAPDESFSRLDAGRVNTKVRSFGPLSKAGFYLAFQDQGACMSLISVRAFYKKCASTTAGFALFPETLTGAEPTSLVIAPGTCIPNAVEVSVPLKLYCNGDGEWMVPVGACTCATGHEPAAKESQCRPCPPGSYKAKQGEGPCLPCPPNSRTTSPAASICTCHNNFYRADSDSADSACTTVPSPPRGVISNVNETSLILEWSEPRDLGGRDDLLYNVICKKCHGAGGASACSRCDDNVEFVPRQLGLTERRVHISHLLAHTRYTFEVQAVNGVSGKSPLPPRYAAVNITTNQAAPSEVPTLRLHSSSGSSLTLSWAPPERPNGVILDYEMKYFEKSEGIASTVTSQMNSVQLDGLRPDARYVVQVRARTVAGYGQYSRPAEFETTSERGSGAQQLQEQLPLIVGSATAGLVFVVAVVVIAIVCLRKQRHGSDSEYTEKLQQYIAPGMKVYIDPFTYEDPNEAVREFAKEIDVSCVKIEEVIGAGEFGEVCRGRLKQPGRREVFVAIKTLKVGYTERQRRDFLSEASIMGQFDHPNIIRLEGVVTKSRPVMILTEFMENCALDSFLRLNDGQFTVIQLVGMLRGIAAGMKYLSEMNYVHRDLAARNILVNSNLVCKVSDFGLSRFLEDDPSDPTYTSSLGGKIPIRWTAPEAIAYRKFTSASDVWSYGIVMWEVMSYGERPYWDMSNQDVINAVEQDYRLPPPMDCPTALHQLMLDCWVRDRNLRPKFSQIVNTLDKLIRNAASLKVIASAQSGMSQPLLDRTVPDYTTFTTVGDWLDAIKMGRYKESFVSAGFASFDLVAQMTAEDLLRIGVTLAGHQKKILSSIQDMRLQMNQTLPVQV

[3] = biological target: T2, Ephrin type-B receptor 3 (Homo sapiens); settings: at 1 µM
[4] = biological target: T3, Ephrin type-B receptor 4 (Homo sapiens) (UniProt P54760); settings: at 0.1 µM
T3 sequence (whole entry): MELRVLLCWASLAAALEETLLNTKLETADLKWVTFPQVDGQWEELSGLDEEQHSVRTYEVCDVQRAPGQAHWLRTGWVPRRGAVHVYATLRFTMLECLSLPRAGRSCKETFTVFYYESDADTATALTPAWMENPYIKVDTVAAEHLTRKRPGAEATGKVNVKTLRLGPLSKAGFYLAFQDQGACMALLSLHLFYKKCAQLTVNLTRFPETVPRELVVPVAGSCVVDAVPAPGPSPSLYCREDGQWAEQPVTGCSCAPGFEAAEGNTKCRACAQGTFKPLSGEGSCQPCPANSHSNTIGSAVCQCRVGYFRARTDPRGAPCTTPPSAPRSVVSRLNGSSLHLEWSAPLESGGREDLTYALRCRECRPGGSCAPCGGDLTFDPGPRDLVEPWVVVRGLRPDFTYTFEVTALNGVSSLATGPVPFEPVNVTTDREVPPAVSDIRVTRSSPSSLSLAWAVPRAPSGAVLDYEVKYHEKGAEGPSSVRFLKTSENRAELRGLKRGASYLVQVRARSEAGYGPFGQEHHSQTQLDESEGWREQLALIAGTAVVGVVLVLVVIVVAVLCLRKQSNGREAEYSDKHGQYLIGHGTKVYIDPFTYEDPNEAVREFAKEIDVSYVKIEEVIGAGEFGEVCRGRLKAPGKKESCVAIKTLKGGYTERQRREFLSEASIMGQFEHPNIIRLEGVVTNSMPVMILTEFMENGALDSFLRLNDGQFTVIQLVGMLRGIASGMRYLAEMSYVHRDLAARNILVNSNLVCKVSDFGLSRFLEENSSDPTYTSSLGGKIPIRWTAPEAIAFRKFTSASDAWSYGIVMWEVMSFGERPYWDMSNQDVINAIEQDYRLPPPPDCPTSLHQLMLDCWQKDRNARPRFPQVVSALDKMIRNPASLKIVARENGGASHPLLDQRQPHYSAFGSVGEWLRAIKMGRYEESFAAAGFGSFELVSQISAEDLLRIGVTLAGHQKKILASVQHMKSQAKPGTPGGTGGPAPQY

[5] = biological target: T3, Ephrin type-B receptor 4 (Homo sapiens); settings: at 1 µM
[6] = biological target: Receptor tyrosine-protein kinase erbB-2 (Homo sapiens) (UniProt P04626); settings: at 0.1 µM
Sequence of Receptor tyrosine-protein kinase erbB-2 (Homo sapiens) (P04626 whole entry): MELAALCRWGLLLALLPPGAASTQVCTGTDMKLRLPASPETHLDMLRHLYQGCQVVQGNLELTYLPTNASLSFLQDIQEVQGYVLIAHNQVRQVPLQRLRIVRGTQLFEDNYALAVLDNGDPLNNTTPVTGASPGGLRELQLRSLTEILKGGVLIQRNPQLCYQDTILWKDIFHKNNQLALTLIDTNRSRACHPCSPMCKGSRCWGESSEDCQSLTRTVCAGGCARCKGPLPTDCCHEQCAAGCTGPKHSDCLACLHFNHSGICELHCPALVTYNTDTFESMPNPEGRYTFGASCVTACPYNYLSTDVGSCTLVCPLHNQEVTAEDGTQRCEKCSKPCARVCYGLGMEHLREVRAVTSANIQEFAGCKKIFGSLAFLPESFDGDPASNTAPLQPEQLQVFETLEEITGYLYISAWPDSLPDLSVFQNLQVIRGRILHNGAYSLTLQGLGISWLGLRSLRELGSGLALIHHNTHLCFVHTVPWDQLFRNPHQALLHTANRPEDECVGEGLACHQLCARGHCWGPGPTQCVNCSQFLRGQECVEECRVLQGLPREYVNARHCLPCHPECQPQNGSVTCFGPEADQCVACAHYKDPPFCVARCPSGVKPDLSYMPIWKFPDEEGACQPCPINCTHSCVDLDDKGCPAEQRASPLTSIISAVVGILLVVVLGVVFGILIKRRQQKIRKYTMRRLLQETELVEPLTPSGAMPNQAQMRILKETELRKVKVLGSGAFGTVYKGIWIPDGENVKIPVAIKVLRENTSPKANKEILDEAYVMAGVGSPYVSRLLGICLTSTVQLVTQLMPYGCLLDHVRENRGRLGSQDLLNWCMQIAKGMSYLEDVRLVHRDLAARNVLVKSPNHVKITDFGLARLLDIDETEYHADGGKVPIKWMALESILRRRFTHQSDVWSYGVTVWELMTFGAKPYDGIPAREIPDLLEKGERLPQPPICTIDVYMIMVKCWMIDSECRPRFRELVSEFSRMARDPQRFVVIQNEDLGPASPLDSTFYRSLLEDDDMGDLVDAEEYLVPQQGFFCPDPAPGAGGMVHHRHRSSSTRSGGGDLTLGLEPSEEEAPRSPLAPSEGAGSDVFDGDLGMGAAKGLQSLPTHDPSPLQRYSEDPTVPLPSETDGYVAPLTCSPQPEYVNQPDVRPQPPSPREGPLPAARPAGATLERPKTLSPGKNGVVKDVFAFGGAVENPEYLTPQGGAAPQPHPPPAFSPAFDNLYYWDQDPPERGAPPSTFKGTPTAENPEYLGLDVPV

[7] = biological target: Receptor tyrosine-protein kinase erbB-2 (Homo sapiens) (UniProt P04626); settings: at 1 µM
[8] = biological target: Receptor tyrosine-protein kinase erbB-4 (Homo sapiens) (UniProt Q15303); settings: at 0.1 µM
Sequence of Receptor tyrosine-protein kinase erbB-4 (Homo sapiens) (Q15303 whole entry): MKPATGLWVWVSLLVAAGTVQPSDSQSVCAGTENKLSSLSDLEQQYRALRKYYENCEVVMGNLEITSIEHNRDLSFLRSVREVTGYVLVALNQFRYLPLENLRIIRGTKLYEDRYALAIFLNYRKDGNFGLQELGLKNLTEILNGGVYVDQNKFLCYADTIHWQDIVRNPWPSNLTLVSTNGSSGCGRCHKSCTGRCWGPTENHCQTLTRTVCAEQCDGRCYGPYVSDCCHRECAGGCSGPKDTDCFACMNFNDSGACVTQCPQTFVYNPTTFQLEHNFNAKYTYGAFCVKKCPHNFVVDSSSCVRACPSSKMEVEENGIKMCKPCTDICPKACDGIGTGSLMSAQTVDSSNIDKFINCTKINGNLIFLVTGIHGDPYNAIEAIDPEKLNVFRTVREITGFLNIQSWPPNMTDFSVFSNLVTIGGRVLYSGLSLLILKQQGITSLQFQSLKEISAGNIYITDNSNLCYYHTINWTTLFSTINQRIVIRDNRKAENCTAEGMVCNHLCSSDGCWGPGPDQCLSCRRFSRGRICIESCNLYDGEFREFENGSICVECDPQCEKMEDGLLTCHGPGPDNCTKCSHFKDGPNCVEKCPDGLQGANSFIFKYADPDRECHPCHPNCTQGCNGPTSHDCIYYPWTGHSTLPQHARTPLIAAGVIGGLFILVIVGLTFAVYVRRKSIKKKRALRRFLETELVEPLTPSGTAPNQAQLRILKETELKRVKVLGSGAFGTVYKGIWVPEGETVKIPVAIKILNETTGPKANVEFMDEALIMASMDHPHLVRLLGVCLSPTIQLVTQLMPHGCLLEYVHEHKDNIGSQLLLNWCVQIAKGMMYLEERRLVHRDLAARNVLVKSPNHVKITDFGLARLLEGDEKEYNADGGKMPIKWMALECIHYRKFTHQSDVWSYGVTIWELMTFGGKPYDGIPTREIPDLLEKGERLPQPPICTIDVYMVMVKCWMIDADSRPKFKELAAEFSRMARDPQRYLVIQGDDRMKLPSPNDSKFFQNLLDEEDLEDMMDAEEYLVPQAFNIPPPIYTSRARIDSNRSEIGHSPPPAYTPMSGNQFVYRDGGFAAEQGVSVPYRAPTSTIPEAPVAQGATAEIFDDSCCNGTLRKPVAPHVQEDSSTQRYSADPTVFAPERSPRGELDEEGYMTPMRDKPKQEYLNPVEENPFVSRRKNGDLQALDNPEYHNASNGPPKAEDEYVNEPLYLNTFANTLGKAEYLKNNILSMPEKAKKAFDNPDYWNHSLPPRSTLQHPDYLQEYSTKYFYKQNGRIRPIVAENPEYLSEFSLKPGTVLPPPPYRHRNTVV

[9] = biological target: Receptor tyrosine-protein kinase erbB-4 (Homo sapiens) (UniProt Q15303); settings: at 1 µM
[10] = biological target: Tyrosine-protein kinase Fer (Homo sapiens) (UniProt P16591); settings: at 0.1 µM
[11] = biological target: Tyrosine-protein kinase Fer (Homo sapiens) (UniProt P16591); settings: at 1 µM
[12] = biological target: Tyrosine-protein kinase Fes/Fps (Homo sapiens) (UniProt P07332); settings: at 0.1 µM
[13] = biological target: Tyrosine-protein kinase Fes/Fps (Homo sapiens) (UniProt P07332); settings: at 1 µM
[14] = biological target: Fibroblast growth factor receptor 1 (Homo sapiens) (UniProt P11362); settings: at 0.1 µM
Sequence of Fibroblast growth factor receptor 1 (Homo sapiens) (P11362 22-822 limits assumed): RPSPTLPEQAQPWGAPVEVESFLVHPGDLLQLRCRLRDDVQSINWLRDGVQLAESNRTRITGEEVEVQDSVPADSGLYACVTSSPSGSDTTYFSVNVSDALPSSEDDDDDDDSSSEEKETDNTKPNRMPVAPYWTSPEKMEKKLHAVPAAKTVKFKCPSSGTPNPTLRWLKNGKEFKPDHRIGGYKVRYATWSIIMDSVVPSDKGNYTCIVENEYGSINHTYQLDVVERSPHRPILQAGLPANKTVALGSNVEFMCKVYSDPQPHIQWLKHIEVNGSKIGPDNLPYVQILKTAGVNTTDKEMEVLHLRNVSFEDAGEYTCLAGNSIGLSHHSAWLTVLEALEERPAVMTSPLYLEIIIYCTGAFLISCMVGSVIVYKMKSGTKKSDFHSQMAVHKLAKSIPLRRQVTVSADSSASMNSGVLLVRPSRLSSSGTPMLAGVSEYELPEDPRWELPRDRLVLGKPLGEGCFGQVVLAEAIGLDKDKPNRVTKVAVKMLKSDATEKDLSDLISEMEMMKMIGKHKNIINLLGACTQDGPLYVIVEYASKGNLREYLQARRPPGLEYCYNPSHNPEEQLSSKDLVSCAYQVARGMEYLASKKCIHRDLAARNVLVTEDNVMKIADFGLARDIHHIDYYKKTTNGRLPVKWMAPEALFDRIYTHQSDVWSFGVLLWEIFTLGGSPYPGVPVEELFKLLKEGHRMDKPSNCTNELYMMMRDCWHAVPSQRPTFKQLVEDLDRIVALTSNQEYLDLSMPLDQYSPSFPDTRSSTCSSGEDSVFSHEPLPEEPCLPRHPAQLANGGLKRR

[15] = biological target: Fibroblast growth factor receptor 1 (Homo sapiens) (UniProt P11362); settings: at 1 µM
[16] = biological target: Fibroblast growth factor receptor 2 (Homo sapiens) (UniProt P21802); settings: at 0.1 µM
[17] = biological target: Fibroblast growth factor receptor 2 (Homo sapiens) (UniProt P21802); settings: at 1 µM
[18] = biological target: Fibroblast growth factor receptor 3 (Homo sapiens) (UniProt P22607); settings: at 0.1 µM
Sequence of Fibroblast growth factor receptor 3 (Homo sapiens) (P22607 23-806 limits assumed): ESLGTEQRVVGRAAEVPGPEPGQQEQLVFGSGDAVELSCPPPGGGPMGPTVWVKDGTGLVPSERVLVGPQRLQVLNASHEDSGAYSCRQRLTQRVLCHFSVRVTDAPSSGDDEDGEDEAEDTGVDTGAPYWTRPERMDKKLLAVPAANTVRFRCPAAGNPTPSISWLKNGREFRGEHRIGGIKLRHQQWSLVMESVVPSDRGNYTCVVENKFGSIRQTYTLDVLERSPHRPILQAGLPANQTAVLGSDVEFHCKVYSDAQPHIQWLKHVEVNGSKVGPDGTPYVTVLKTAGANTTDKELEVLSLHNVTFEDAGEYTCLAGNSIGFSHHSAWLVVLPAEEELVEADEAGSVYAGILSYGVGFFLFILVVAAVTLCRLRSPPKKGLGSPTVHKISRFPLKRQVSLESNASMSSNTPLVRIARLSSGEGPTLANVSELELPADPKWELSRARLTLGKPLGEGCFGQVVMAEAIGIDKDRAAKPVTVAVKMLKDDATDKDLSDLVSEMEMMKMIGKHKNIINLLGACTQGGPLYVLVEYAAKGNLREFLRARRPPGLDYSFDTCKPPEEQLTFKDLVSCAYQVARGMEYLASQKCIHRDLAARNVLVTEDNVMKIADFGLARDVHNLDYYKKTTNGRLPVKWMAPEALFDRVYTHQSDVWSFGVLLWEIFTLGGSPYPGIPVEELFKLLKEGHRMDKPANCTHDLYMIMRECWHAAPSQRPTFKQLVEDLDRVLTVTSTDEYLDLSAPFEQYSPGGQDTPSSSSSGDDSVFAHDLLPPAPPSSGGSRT

[19] = biological target: Fibroblast growth factor receptor 3 (Homo sapiens) (UniProt P22607); settings: at 1 µM
[20] = biological target: Fibroblast growth factor receptor 4 (Homo sapiens) (UniProt P22455); settings: at 0.1 µM;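 also: values are mean percent inhibition of FGFR4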
Sequence of Fibroblast growth factor receptor 4 (Homo sapiens) (P22455 22-802 limits assumed): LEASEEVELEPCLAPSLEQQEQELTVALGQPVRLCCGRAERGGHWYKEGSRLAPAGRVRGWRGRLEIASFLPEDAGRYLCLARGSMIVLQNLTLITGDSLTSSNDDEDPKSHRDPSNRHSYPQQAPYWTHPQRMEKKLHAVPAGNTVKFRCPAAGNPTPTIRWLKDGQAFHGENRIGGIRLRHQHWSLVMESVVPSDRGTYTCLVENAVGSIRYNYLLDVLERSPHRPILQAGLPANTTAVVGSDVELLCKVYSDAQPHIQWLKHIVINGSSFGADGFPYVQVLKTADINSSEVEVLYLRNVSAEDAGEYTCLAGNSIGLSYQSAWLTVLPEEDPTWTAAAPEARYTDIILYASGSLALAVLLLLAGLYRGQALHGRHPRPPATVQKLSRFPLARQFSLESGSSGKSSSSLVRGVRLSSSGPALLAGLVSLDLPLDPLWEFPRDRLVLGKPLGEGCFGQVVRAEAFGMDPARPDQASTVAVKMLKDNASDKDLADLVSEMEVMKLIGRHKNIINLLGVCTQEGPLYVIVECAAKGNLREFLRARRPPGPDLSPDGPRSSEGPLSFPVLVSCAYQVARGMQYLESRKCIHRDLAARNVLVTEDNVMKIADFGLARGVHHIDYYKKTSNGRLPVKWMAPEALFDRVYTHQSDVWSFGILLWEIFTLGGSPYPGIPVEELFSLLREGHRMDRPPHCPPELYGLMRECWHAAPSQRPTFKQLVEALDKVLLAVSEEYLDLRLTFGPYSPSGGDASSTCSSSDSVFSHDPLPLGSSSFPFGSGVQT

Row | Structure (SMILES) | inhibition [1] | inhibition [2] | inhibition [3] | inhibition [4] | inhibition [5] | inhibition [6] | inhibition [7] | inhibition [8] | inhibition [9] | inhibition [10] | inhibition [11] | inhibition [12] | inhibition [13] | inhibition [14] | inhibition [15] | inhibition [16] | inhibition [17] | inhibition [18] | inhibition [19] | inhibition [20]
1 | Cc1nnc(-c2cccc(-c3ccc(C(=O)NCC4CC4)cc3)c2)o1 | 9.32% | 4.24% | 5.58% | 1.46% | 2.08% | 2.59% | 5.51% | 8.69% | 12.5% | 3.39% | 3.05% | 4.04% | 4.25% | 2.64% | 0.61% | 4.95% | 5.08% | 6.23% | 6.22% | -0.29%
2 | Nc1nonc1-c1nc2cnccc2n1C1CC1 | 14.2% and 3.79% | 5.08% and 1.12% | 6.13% and -2.08% | 2.51% and -2.43% | 1.45% and -3.41% | 1.64% and 0.4% | -1.67% and -0.01% | 1.55% and 2.22% | 6.98% and 0.35% | 2% and 1.26% | 0.34% and 3.05% | 2.84% and 0.98% | 3.51% and 0.87% | 13.1% and 2.25% | 8.28% and -2.04% | 5.07% and -2.09% | 8.58% and -2.64% | 7.58% and 1.46% | 8.03% and -1.3% | 0.52% and -4.76%
3 | CS(=O)(=O)Nc1ccc(-c2cc(-c3ccccc3)cc(C(N)=O)c2N)cc1 | 5.3% | 0.56% | 2.36% | 0.54% | 0.87% | 1.08% | 6.84% | 4.73% | 11.9% | -2.85% | 1.1% | 1.07% | 1.64% | 0.45% | 3.2% | 1.73% | 4.95% | -0.12% | 8.3% | 0.07%
4 | FC(F)(F)CNc1nccc(-c2cnn3ncccc23)n1 | 4.55% | 4.36% | 3.96% | 0.32% | 1.93% | 4.52% | 3.89% | 13.2% | 14% | 1.02% | 0.92% | 2.11% | 1.66% | 4.83% | 2.89% | 4.25% | 3.09% | 3.73% | 2.58% | 1.62%
5 | CCCNc1cccc(-n2ncc3c(N/N=C/c4ccncc4)ncnc32)c1 | 9.31% | -1.29% | 1.75% | 1.55% | 5.77% | 2.33% | 4.49% | 11.8% | 43% | -0.72% | 9.15% | 2.38% | 5.6% | 0.48% | 3.31% | 2.19% | 19.4% | 0.74% | 8.88% | -1.49%
6 | NS(=O)(=O)c1cccc(N/C=C2\C(=O)Nc3ccccc32)c1 | 10.8% | 5.46% | 2.58% | 4.23% | 3.73% | 1.3% | -0.02% | 13.3% | 14.6% | 3.91% | 6.18% | 3.03% | 3.46% | 5.1% | 8.92% | 7.77% | 26.9% | 8.3% | 21% | -4.72%
7 | CCN1CCC(C(=O)Nc2n[nH]c3nnc(-c4cccc(F)c4F)cc23)CC1 | 0.53% | 0.69% | 1.64% | 0.49% | -0.12% | 1.2% | 0.02% | -0.85% | 0.79% | -0.15% | 1.37% | -0.22% | -1.05% | -4.59% | -1.81% | -0.41% | -2.18% | -0.59% | 2.01% | 1.8%
